Results filed as inconclusive are left out. A call without a number means that no potency is given here. The source made the active and inactive calls. The call rests on the fitted dose curve; in most records, active means well fitted curve in the direction sought with a large enough effect; inconclusive means small, poorly fitted or top-dose-only effect, or another doubt; inactive means no such curve, though single readings can be large; an effect the other way counts as inactive or inconclusive.
Experiments:
[1] = Cell Viability - LYMP2-004 (AID 966); further: nearly all actives have a fitted effect of over 65% in size; further: potency means the concentration at half of the fitted maximal effect
In short: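 Human lymphoblastoid cells (2500/well) in complete medium were treated with compounds for 24 hr at 37 C, then intracellular ATP was measured by CellTiter-Glo luminescence. AC50 values came from Hill-equation fits of concentration-response data.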

[2] = Cell Viability - LYMP2-005 (AID 967); further: series mostly up to about 92 µM
In short: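 CellTiter-Glo luminescence (cellular ATP) read-out; LYMP2-005 lymphoblastoid cells, 2500/well, 5 h pre-incubation, then 24 h compound exposure at 37 C in complete medium. Tetraoctylammonium bromide positive control; AC50 by standard Hill fit.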

[3] = Cell Viability - LYMP2-013 (AID 970); further: nearly all actives have a fitted effect of over 55% in size; further: potency means the concentration at half of the fitted maximal effect
In short: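 Human lymphoblastoid cells, 2500/well, were preincubated 5 hr at 37 C, then treated with compounds for 24 hr at 37 C in complete medium. Intracellular ATP was read by CellTiter-Glo luminescence; AC50 from Hill-equation fits of concentration-response data.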

[4] = Cell Viability - LYMP2-017 (AID 972); further: nearly all actives have a fitted effect of over 55% in size; further: potency means the concentration at half of the fitted maximal effect
In short: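 Human lymphoblastoid cells (2500/well) were seeded in complete medium, held 5 hr at 37 C, then exposed to compounds for 24 hr at 37 C. Intracellular ATP was read by CellTiter-Glo luminescence after 30 min at room temperature, with AC50 values from Hill-equation fits.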

[5] = Cell Viability - LYMP2-019 (AID 973); further: nearly all actives have a fitted effect of over 55% in size; further: potency means the concentration at half of the fitted maximal effect
In short: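 Human lymphoblastoid cells were seeded at 2500 cells/well, preincubated 5 hr at 37 C, then exposed to compounds for 24 hr at 37 C in complete medium. Intracellular ATP was measured by CellTiter-Glo luminescence; AC50 from Hill fits.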

[6] = Cell Viability - LYMP2-021 (AID 974);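 further: compound exposure lasts 24 hours at 37 °C; nearly all actives have a fitted effect of over 55% in size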; further: potency means the concentration at half of the fitted maximal effect
In short: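 Human lymphoblastoid cells (2500/well) were preincubated 5 hr at 37 C, then exposed to compounds for 24 hr at 37 C in complete medium. Intracellular ATP was read by CellTiter-Glo luminescence; AC50 came from Hill-equation fits of concentration-response data.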

[7] = Cell Viability - LYMP2-023 (AID 975); further: nearly all actives have a fitted effect of over 55% in size; further: potency means the concentration at half of the fitted maximal effect
In short: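 Human lymphoblastoid cells (2500/well) were preincubated 5 hr at 37 C, then exposed to compounds for 24 hr at 37 C in complete medium. Cellular ATP was read by CellTiter-Glo luminescence, and AC50 came from Hill-equation fits.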

[8] = Cell Viability - LYMP2-009 (AID 968); further: nearly all actives have a fitted effect of over 55% in size; further: potency means the concentration at half of the fitted maximal effect
[9] = Cell Viability - LYMP2-011 (AID 969); further: nearly all actives have a fitted effect of over 60% in size; further: potency means the concentration at half of the fitted maximal effect
In short: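 Human lymphoblastoid cells (2500/well) were plated in complete medium, preincubated 5 hr at 37 C, then exposed to compounds for 24 hr at 37 C. Intracellular ATP was read by CellTiter-Glo luminescence, and AC50 came from Hill-equation concentration-response fits.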

[10] = Cell Viability - LYMP2-015 (AID 971); further: nearly all actives have a fitted effect of over 55% in size; further: potency means the concentration at half of the fitted maximal effect
In short: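 Human lymphoblastoid cells (2500/well) in complete medium were preincubated 5 hr at 37 C, then compound-treated 24 hr at 37 C. Intracellular ATP was read by CellTiter-Glo luminescence after 30 min at room temperature; AC50 came from Hill-equation concentration-response fits.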

SMILES	Potency [1]	outcome [2]	Potency [3]	Potency [4]	Potency [5]	Potency [6]	Potency [7]	Potency [8]	Potency [9]	Potency [10]
C=C(C)C(=O)OCCCCCC	inactive	inactive	inactive	inactive	inactive	inactive	inactive			
CCN(Cc1ccccc1)c1ccccc1	inactive		inactive		inactive	inactive	inactive	inactive	inactive	inactive
C=CC(=O)NC(C)C	inactive		inactive	inactive	inactive	inactive	inactive	inactive	inactive	inactive
Cc1cccc(C(=O)O)c1[N+](=O)[O-]	inactive		inactive		inactive	inactive	inactive	inactive	inactive	inactive
O=Cc1c(Cl)cccc1Cl	inactive		inactive	inactive	inactive	inactive	inactive	inactive	inactive	
C=C(C)C1CC=C(C)C(OC(C)=O)C1 (centres undefined)	inactive		inactive	inactive	inactive	inactive	inactive	inactive	inactive	inactive
Clc1ccc(Cl)c(Cl)c1Cl	inactive		inactive	inactive	inactive	inactive	inactive	inactive	inactive	inactive
CC(=O)Nc1ccc(N)cc1	inactive		inactive	inactive	inactive		inactive	inactive	inactive	inactive
CC1=C(/C=C/C(C)=C/C=C/C(C)=C\C=O)C(C)(C)CCC1	31.6 µM (active)		50.1 µM (active)	50.1 µM (active)	50.1 µM (active)	50.1 µM (active)	50.1 µM (active)	50.1 µM (active)	50.1 µM (active)	39.8 µM (active)
CC(C)CO	inactive		inactive		inactive	inactive	inactive	inactive	inactive	inactive
O=C(O)/C=C/C(=O)O	inactive		inactive	inactive	inactive	inactive	inactive	inactive	inactive	inactive
O=C(O)c1ccc(CO)o1	inactive	inactive					inactive			inactive
CCNc1ccccc1	inactive		inactive	inactive	inactive		inactive	inactive	inactive	inactive
COc1ccc(N=[N+]([O-])c2ccc(OC)cc2)cc1	inactive		inactive	inactive	inactive	inactive	inactive	inactive	inactive	
CCCCCCCCCCCCOCC1CO1 (centres undefined)	inactive		inactive	inactive	inactive	inactive	inactive	inactive	inactive	
CC(=O)Nc1ccc(C)cc1	inactive		inactive		inactive	inactive	inactive	inactive	inactive	inactive
CSCCC=O	inactive		inactive	inactive	inactive	inactive	inactive	inactive	inactive	inactive
CNC(=O)N(c1ccccc1)c1ccccc1	inactive	inactive	inactive	inactive	inactive	inactive	inactive			

SMILES	Potency [1]	outcome [2]	Potency [3]	Potency [4]	Potency [5]	Potency [6]	Potency [7]	Potency [8]	Potency [9]	Potency [10]
Cc1ccc2oc(=O)ccc2c1	inactive		inactive	inactive	inactive	inactive	inactive	inactive	inactive	inactive
Clc1ccccn1	inactive		inactive	inactive	inactive		inactive	inactive	inactive	inactive
CCCCC(CC)C(=O)O (centres undefined)	inactive		inactive	inactive	inactive	inactive	inactive	inactive	inactive	inactive
O=Cc1ccc(Cl)cc1	inactive		inactive		inactive	inactive	inactive	inactive	inactive	inactive
ICCc1ccccc1	inactive		inactive	inactive	inactive	inactive	inactive	inactive	inactive	inactive
Cc1cccc(C)c1[N+](=O)[O-]	inactive		inactive	inactive	inactive	inactive	inactive	inactive	inactive	inactive
Cc1ccc(C(=O)O)cc1	inactive		inactive	inactive	inactive	inactive	inactive	inactive	inactive	inactive
COc1ccccc1[N+](=O)[O-]	inactive		inactive		inactive	inactive	inactive	inactive	inactive	inactive
CCCCCCCCC	inactive		inactive	inactive	inactive	inactive	inactive	inactive	inactive	inactive
C=Cc1ccc(C=C)cc1	inactive		inactive	inactive	inactive	inactive	inactive	inactive	inactive	inactive
Nc1nc2ccccc2[nH]1	inactive		inactive	inactive	inactive	inactive	inactive	inactive	inactive	inactive
COc1ccc(N)c(OC)c1	inactive		inactive	inactive	inactive	inactive	inactive	inactive	inactive	inactive
CCCCCCC=O	inactive		inactive	inactive	inactive	inactive	inactive	inactive	inactive	
O=C(O)CNC(=O)c1ccc([N+](=O)[O-])cc1	inactive		inactive	inactive	inactive	inactive	inactive	inactive	inactive	inactive
CC(=O)OC(C)C	inactive		inactive	inactive	inactive		inactive	inactive	inactive	inactive
CCCCC(C=O)CC (centres undefined)	inactive		inactive		inactive	inactive	inactive	inactive	inactive	inactive
O=[N+]([O-])c1ccc2nc[nH]c2c1	inactive		inactive	inactive	inactive	inactive	inactive	inactive	inactive	inactive
Oc1c(Cl)ccc(Cl)c1Cl	inactive		inactive	inactive	inactive	inactive	inactive	inactive	inactive	
